# Screening data as filed in PubChem BioAssay.
# 12-LOX inh – Primary qHTS assay for inhibitors of human arachidonate 12S-lipoxygenase (ALOX12): Round 2. AID 1671190, 2021. Potency, µM (top dose mostly 108 µM), usual class: inhibitors. purified 12hLO, xylenol orange hydroperoxide absorbance. Polyunsaturated fatty acid lipoxygenase ALOX12 (Homo sapiens), P18054. 580,000 compounds, 1.1% hits
# Target sequence (P18054 whole entry, looked up): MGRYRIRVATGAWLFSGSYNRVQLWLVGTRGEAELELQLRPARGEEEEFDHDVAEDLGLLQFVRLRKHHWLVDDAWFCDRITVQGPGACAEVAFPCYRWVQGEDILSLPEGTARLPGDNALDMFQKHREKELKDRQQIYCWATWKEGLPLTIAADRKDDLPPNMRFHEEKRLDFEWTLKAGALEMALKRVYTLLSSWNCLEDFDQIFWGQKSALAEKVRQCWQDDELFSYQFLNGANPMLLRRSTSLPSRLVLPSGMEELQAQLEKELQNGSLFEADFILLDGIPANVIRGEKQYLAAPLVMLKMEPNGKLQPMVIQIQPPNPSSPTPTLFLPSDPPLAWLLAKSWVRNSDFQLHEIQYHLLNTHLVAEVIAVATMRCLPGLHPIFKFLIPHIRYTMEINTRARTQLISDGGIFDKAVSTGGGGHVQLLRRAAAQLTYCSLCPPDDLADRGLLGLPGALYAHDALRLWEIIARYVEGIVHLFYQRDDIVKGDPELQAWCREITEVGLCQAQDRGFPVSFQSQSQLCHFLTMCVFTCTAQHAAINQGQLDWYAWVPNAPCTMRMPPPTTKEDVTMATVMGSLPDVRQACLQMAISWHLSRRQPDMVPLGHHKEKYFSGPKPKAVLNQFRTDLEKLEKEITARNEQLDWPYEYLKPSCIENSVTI
#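 Purified human 12hLO (150 nM final) in 25 mM Hepes, 0.01% Triton X-100, pH 7.0 was preincubated 15 min at room temperature with compound. Then 40 uM arachidonic acid was added, 30 min. Hydroperoxide was read by Fe-XO absorbance ratio 573/405 nm.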
# MCF10A rereplic – A quantitative high throughput screen for small molecules that induce DNA re-replication in MCF 10a normal breast cells. MCF 10A DNA re-replication, Hoechst nuclear intensity, 48 h. Potency, µM (doses to about 46.1 µM), actives largely listed as activators. 350,000 compounds, 2.9% hits; also: nearly all actives have a fitted effect of over 50% in size
# PINK1 expr mod – A Quantitative High throughput Screen to Identify Chemical Modulators of PINK1 Expression; 410,000 compounds, 0.2% hits; Potency, µM (top dose mostly 76.6 µM), hits mostly activators; AID 624263, 2012; PINK1 immunofluorescence, high-content cytometry, 24 h; active = well fitted activation curve with a large enough effect; inconclusive = small, poorly fitted or top-dose-only effect; cell line not stated here; also: nearly all actives have a fitted effect of over 65% in size
#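 Measures PINK1 amount and localization on or inside mitochondria by immunofluorescence. Stable cells get compounds at 5 concentrations for 24 hours before fixation and staining; CCCP controls included.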
# KB-V1 cytotox – qHTS assay for MDR1-selective chemotherapeutics: Primary screen using the drug-selected MDR subline cells KB-V1 | KB-V1 MDR cells viability, CellTiter-Glo, 72 h | Potency, µM (doses to about 46.1 µM), usual class: cytotoxic | 400,000 compounds, 3.4% hits | AID 1347076, 2019; also: nearly all actives have a fitted effect of over 60% in size
#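 Luminescent ATP read-out (CellTiter-Glo, 10 min) measures survival of drug-selected KB-V1 MDR cells after 72 h, 37 degrees C compound exposure. Medium: phenol-red-free DMEM, 10% FBS. Values from fitted concentration-response curves.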
# KB-3-1 tox – qHTS assay for MDR1-selective chemotherapeutics: Primary screen using the parental adenocarcinoma cell KB-3-1 | KB-3-1 viability, CellTiter-Glo ATP luminescence, 72 h | Potency, µM (titrated, usually from 46.1 µM), actives largely listed as cytotoxic | 400,000 compounds, 1.4% hits; also: nearly all actives have a fitted effect of over 60% in size
#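 KB-3-1 parental drug-naive adenocarcinoma cells in DMEM/10% FBS, incubated 72 h at 37 C with pin-transferred compounds across a concentration series. Viability by CellTiter-Glo luminescence; concentration-response curves fitted after normalization.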
# SW480 rerep – A quantitative high throughput screen for small molecules that induce DNA re-replication in SW480 colon adenocarcinoma cells | SW480 DNA re-replication, Hoechst DNA content imaging, 48 h | Potency, µM (titrated, usually from 46.1 µM), hits mostly activators | 340,000 compounds, 1.8% hits; also: nearly all actives have a fitted effect of over 55% in size
#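 Cells (250 per well) received 23 nL compound or DMSO by pin tool and were kept 48 hr at 37 C, 5% CO2. Nuclei were then stained with Hoechst for 40 min and scanned for DNA content.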
# A number is an active result; - = inactive; ? = inconclusive; . = no result shown; ! = a repeat was not active; [ ] = remark or other dose. Only some compounds are listed: those with a hit (about 5.8% of all), similar ones and a draw of the others. Unless noted, calls follow the shape of the dose curve; as a rule, active = well fitted curve in the direction sought with a large enough effect; inconclusive = small, poorly fitted or top-dose-only effect, or another doubt; inactive = no such curve, though single readings can be large; an effect the other way counts as inactive or inconclusive.
SMILES,12-LOX inh,MCF10A rereplic,PINK1 expr mod,KB-V1 cytotox,KB-3-1 tox,SW480 rerep
CC(C)Cc1nc2sc3c(=O)[nH]cnc3c2c2c1CCC2,-,-,-,16.4µM,-,-
COc1ccc(C2=CC(c3c(C)nn(-c4ccccc4)c3Cl)n3nnnc3N2)cc1OC (stereo unspecified),-,?,-,21µM,16µM,?
O=C(O)c1ccc(COc2ccccc2/C=C2\NC(=O)N(Cc3ccccc3)C2=O)cc1,?,-,-,-,-,?
C=CCn1c(O)c(N=NC(=S)Nc2ccc(OC)cc2)c2ccccc21,-,-,-,-,?,-
Fc1cc(Br)ccc1NC(=S)Nc1ccccc1,?,?,-,14.6µM,?,-
CCOC(=O)c1ccc2[nH]c(CSCC(=O)Nc3ccc(CC)cc3)cc(=O)c2c1,-,.,.,.,.,.
O=C(Nc1cc(S(=O)(=O)N2CCOCC2)ccc1N1CCCC1)c1cc(F)c(F)cc1Cl,?,-,?,16µM,-,-
COC(=O)c1cccc(C(=O)N2CCC(Cc3nc(-c4ccc(F)cc4)no3)CC2)c1,-,.,.,.,.,.
CCOC(=O)C1=C(N)OC2=C(C(=O)CCC2)C1c1ccc(Cl)cc1 (stereo unspecified),-,.,.,.,.,.
CC(=O)Nc1ccc(CC(=O)NCCC(c2ccccc2)c2ccccc2)cc1,-,?,-,-,-,20.6µM
CC(=O)Nc1cc(NC(=O)Cc2nc(-c3ccccc3)oc2C)ccc1F,-,.,.,.,.,.
N#Cc1ccc(NC(=O)Nc2ccc(Cl)cc2)cc1,-,-,?,?,21µM,-
COc1ccc(C(=O)Nc2ccc(NC(=O)c3ccco3)cc2)cc1,-,-,-,-,-,9.2µM
Nc1ccc(C(=O)n2c3ccccc3c3ccccc32)cc1,-,?,-,1.8µM,2.3µM,3.3µM
O=C(c1ccc2ncsc2c1)N1CCCC(C(F)(F)F)C1 (stereo unspecified),-,-,-,-,-,?
Cc1cccc(-c2nn(-c3ccccc3)cc2CNCCO)c1,.,.,-,-,-,.
CS(=O)(=O)N(CC(=O)NCCSC1CCCCC1)c1ccccc1,-,-,-,?,-,-
O=C(/C=C/c1ccc(O)c(O)c1)OCCc1ccccc1,11.2µM!,?,-,?,-,-
CCCSc1nnc(Sc2nnnn2-c2ccccc2)s1,-,?,-,13µM,5.2µM,6.5µM
COc1ccccc1CN1CCC(Cc2ccccc2)CC1,0.56µM,.,.,.,.,.
CC1CC(C)(C)NC(=S)N1CCC(=O)N1c2ccccc2CC1C (stereo unspecified),-,?,-,-,-,-[1.84 µM]
O=S(=O)(Nc1ccc2c(c1)nc1n2CCN(Cc2ccccc2)C1)c1ccccc1,-,-,-,2.6µM,?,-
COc1ccc(-c2ccccc2)cc1NCc1ccc(OC)c(OC)c1,-,-,-,16.4µM,-,-
CC(C#N)Sc1nc(-c2cccs2)cc(C(F)(F)F)c1C#N (stereo unspecified),-,.,.,.,.,.
O=C1Nc2ccc(S(=O)(=O)N3CCCCCC3)c3cccc1c23,-,20.6µM,-,-,-,-
SMILES,12-LOX inh,MCF10A rereplic,PINK1 expr mod,KB-V1 cytotox,KB-3-1 tox,SW480 rerep
CCCS(=O)(=O)NCCc1cc2c(OC)ccc(OC)c2[nH]c1=O,-,-,-,?,-,-
CCN(c1ccccc1)S(=O)(=O)c1ccc(OC)c(NC(=O)C2CCC2)c1,-,18µM,-,.,.,?
Cc1ccc(NNC(=O)c2ccno2)cc1Cl,?,-,-,-,-,-
CN1C2C=C(N(CCc3c[nH]c4ccccc34)C(=O)c3ccc(Cl)cc3)CC1CC2 (stereo unspecified),?,-,-,23µM,?,?
Cc1ccc(NC(C(=O)c2ccccc2)c2ccccc2)cc1 (stereo unspecified),?,?,35.5µM,-,?,-
O=C(CN(Cc1ccccc1)C(=O)c1cc2c(s1)CCC2)NCc1cccs1,-,-,-,2.9µM,?,-
COc1ccc(C(CNc2ccc(S(=O)(=O)N3CCN(C)CC3)cc2[N+](=O)[O-])N(C)C)cc1 (stereo unspecified),-,-,-,?,-,-
CN(C)S(=O)(=O)N1CCC(Oc2ccc(C(=O)N3C[C@H]4CC[C@H]3C4)cc2)CC1,-,-,-,.,.,-
CC(=O)N1CCCc2cc(S(=O)(=O)N3CCC(C(=O)N4CCC5(CC4)OCCO5)CC3)ccc21,-,.,.,.,.,.
S=c1nn[nH]c2ccccc12,32µM,-,-,-,-,-
CCOC(=O)c1c(C)n(C)c2ccc(OCC(O)CN3CCN(C)CC3)cc12 (stereo unspecified),-,-,-,-,-,-
CCOc1ccccc1NC(=O)CSc1nnnn1-c1ccccc1,-,-,-,9.2µM,-,-
CC(C)(C)c1ccc(N2C(=O)CSC2c2cccnc2)cc1 (stereo unspecified),-,2.3µM,-,-,-,-
COc1cccc(N=c2oc3ccccc3cc2-c2nc3ccccc3[nH]2)c1,?,-,-,18µM,-,-
COc1cccc(Oc2c(C)oc3cc(OCC(N)=O)ccc3c2=O)c1,-,.,.,.,.,.
Cn1c(=O)c2ccnn2c2ccc(C(=O)NCCN3CCC(N4CCCCC4)CC3)cc21,-,.,.,.,.,.
COC1C=CC=C(C)C(=O)NC2=CC(=O)C(N)=C(CC(C)CC(OC)C(O)C(C)C=C(C)C1OC(N)=O)C2=O (stereo unspecified),-,-,-,-,-,0.231µM
CCCNC(=O)CSc1nc2ccccc2nc1C,-,.,.,.,.,.
CN1CCCC1CCNc1ccc2c(=O)c3ccccc3oc2c1 (stereo unspecified),-,18.4µM,-,-,-,?
O=C(CC(SCCO)c1ccc(F)cc1)c1ccco1 (stereo unspecified),-,21µM,-,-,-,?
CCCCCC(O)(c1ccc(OC)cc1)C(CN1CCOCC1)c1ccccc1 (stereo unspecified),?,16.4µM,-,13µM,?,?
COC(=O)CC(NC(=O)c1ccc(C#N)cc1)c1ccc(C)cc1 (stereo unspecified),-,.,.,.,.,.
CCOC(=O)C(C)Sc1nnc2c3ccccc3n(C)c2n1 (stereo unspecified),-,1.8µM,-,-,-,-
CCCC(C)C(=O)Nc1nc(C)c(-c2csc(Nc3ccc(Cl)cc3)n2)s1 (stereo unspecified),?,-,-,-,8.2µM,?
